Data on 7 molecules can be found in PubChem BioAssay (NCI).

Test systems include HCT-15 colon; HT29 colon; SNB-75 CNS; SNB-19 CNS; U251 CNS; PC-3 prostate; SK-MEL-5 melanoma; UACC-62 melanoma; LOX IMVI melanoma; SK-MEL-28 melanoma; SK-MEL-2 melanoma; EKVX NSCLC; SN12C renal; UO-31 renal; TK-10 renal; ACHN renal; CAKI-1 renal; A498 renal; CCRF-CEM leukemia; MOLT-4 leukemia.
Holding throughout (experiment): NCI-60 one-dose screen, 48 h (100 = growth as untreated, 0 = no growth, -100 = all killed)
Common to all, as to conditions: 10 µM

Compounds without any hit were thinned out: in the full panel of roughly 83,000, 20% have a hit.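 48-hour exposure, single concentration, 96-well plates; percent growth endpoint where 0 means no net growth. Active: below 10.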 A number with no mark means an inactive call. Active and inactive are the calls of the source.

For `CCOP(=O)(OCC)O[C@H]1CCC(=O)[C@@H]2[C@H]1[C@H]1C[C@@H]3[C@@]4(C)CCCC(C)(C(=O)OC)[C@@H]4CC[C@@]23C=C1C(C)C` (stereo not given in full), the growth with HCT-15 colon is 49.8%; with HT29 colon it was 42.5%; with SNB-75 CNS, 100%; in the experiment with SNB-19 CNS, 68.1%; with U251 CNS, 42.1%; with PC-3 prostate, 23.5%. Further, the growth is 18.1% in the experiment on SK-MEL-5 melanoma; 46.1% in the experiment with UACC-62 melanoma; 62.4% with LOX IMVI melanoma; 72.7% in the experiment on SK-MEL-28 melanoma; 71.3% in the experiment on SK-MEL-2 melanoma; 41.5% in the experiment with EKVX NSCLC. The growth with SN12C renal is 65.4%; in the experiment on UO-31 renal, 53.5%; in the experiment on TK-10 renal, 83.2%; in the experiment on ACHN renal, 65.2%; with CAKI-1 renal, 63.2%; with A498 renal it was 91.1%. Besides, the growth with CCRF-CEM leukemia was 55.1%; in the experiment with MOLT-4 leukemia, 30%.

On to `N#Cc1c(-c2ccc(F)cc2)nc(SCc2ccc([N+](=O)[O-])cc2)nc1N1CCOCC1`, for which the growth with HCT-15 colon is 72.8%; in the experiment with HT29 colon, 86.6%; in the experiment with SNB-75 CNS, 7.62% (active); in the experiment on SNB-19 CNS it was 46%; in the experiment on U251 CNS it was 55.3%; with PC-3 prostate, 59.1%. For the same molecule, the growth is 61.9% in the experiment on SK-MEL-5 melanoma; 62.7% with UACC-62 melanoma; 84.7% in the experiment with LOX IMVI melanoma; 82.1% with SK-MEL-28 melanoma; 87.4% with SK-MEL-2 melanoma; 39.3% with EKVX NSCLC. Further, the growth in the experiment on SN12C renal is 74.6%; with UO-31 renal, 50.9%; in the experiment on TK-10 renal it was 84.2%; in the experiment on ACHN renal it was 51%; in the experiment on CAKI-1 renal it was 35.9%; with A498 renal, 64.4%. The figures for the growth in the experiment on CCRF-CEM leukemia and with MOLT-4 leukemia were 77.2% and 73.7%, respectively.

For the molecule `O=C1NC(=NC23CC4CC(CC(C4)C2)C3)N/C1=C\c1ccc2ncccc2n1`, the growth with HCT-15 colon was -16.2% (active); in the experiment on HT29 colon, -17.4% (active); in the experiment on SNB-75 CNS, -70.7% (active); with SNB-19 CNS it was -7.61% (active); in the experiment on U251 CNS, 5.17% (active); in the experiment with PC-3 prostate it was -0.602% (active). The growth is -68.3% (active) with SK-MEL-5 melanoma; -64.4% (active) in the experiment on UACC-62 melanoma; -42.6% (active) in the experiment with LOX IMVI melanoma; -30.2% (active) with SK-MEL-28 melanoma; -94.8% (active) in the experiment on SK-MEL-2 melanoma; -22% (active) with EKVX NSCLC. Further, the growth in the experiment with SN12C renal was 1.63% (active); in the experiment with UO-31 renal, -15.8% (active); with TK-10 renal it was 9.19% (active); in the experiment with ACHN renal it was -13% (active); in the experiment on CAKI-1 renal, -13.4% (active); in the experiment with A498 renal, -28.3% (active). The growth is -9.82% (active) with CCRF-CEM leukemia and -10.9% (active) in the experiment on MOLT-4 leukemia.

For `COc1cc(C2CC(c3ccc(C)cc3)=Nc3c(N)nc(N)nc3N2)ccc1Oc1nc(Nc2ccc(F)cc2)nc(N(C)C)n1` (stereo not given), the growth in the experiment on HCT-15 colon was 14.9%; in the experiment on HT29 colon it was 9.46% (active); in the experiment with SNB-75 CNS it was 104%; with SNB-19 CNS it was 66.7%; in the experiment on U251 CNS it was 52.2%; in the experiment with PC-3 prostate, 45.6%. For the same molecule, the growth in the experiment with SK-MEL-5 melanoma was -100% (active); in the experiment on UACC-62 melanoma, 77.7%; in the experiment with LOX IMVI melanoma it was -77.8% (active); in the experiment with SK-MEL-28 melanoma it was 88.3%; in the experiment with SK-MEL-2 melanoma, 72.9%; in the experiment with EKVX NSCLC, 70.1%. In addition, the growth is 68.6% in the experiment on SN12C renal; 53.3% with UO-31 renal; 101% with TK-10 renal; 47.1% in the experiment on ACHN renal; 49.4% in the experiment with CAKI-1 renal; 96.5% in the experiment with A498 renal. Further, the growth in the experiment on CCRF-CEM leukemia was 47.1%; in the experiment on MOLT-4 leukemia it was 13.2%.

For `O=c1oc2ccc(-c3ccc(F)cc3F)cc2c(=O)n1-c1ccc(F)c(Cl)c1`, the growth is -23.6% (active) in the experiment on HCT-15 colon; 23.1% with HT29 colon; -23.7% (active) in the experiment with SNB-75 CNS; 12.5% in the experiment on SNB-19 CNS; 7.08% (active) with U251 CNS; 5.69% (active) in the experiment on PC-3 prostate. Also, the growth was -91.6% (active) in the experiment on SK-MEL-5 melanoma; -60.2% (active) in the experiment with UACC-62 melanoma; -69.9% (active) with LOX IMVI melanoma; -21% (active) in the experiment with SK-MEL-28 melanoma; -67.4% (active) in the experiment with SK-MEL-2 melanoma; -9.05% (active) with EKVX NSCLC. Also, the growth in the experiment on SN12C renal was -17% (active); in the experiment on UO-31 renal it was -5.43% (active); in the experiment with TK-10 renal, 11.9%; with ACHN renal it was -12.7% (active); in the experiment on CAKI-1 renal, -20.4% (active); with A498 renal it was -20.8% (active). Also, the growth in the experiment with CCRF-CEM leukemia is -5.97% (active); in the experiment with MOLT-4 leukemia, -30.7% (active).

In the case of `O=S(=O)(Nc1ncccn1)c1ccc(-n2c(-c3ccc(Br)cc3)nc(-c3ccccc3)c2-c2ccccc2)cc1`, the growth in the experiment on HCT-15 colon is 22.5%; in the experiment on HT29 colon, 41.8%; with SNB-75 CNS, 26.5%; with SNB-19 CNS it was 23.3%; with U251 CNS, 30.8%; in the experiment on PC-3 prostate, 22.3%. Also, the growth is 25.3% with SK-MEL-5 melanoma; 34.3% with UACC-62 melanoma; 32.2% in the experiment on LOX IMVI melanoma; 29.3% in the experiment on SK-MEL-28 melanoma; 56.8% with SK-MEL-2 melanoma; 16.1% with EKVX NSCLC. The growth in the experiment on SN12C renal is 35.9%; in the experiment on UO-31 renal, 20.1%; with TK-10 renal, 56.7%; in the experiment on ACHN renal it was 38.5%; in the experiment on CAKI-1 renal, 23.7%; with A498 renal it was -1.34% (active). The growth in the experiment on CCRF-CEM leukemia is 18.6%; with MOLT-4 leukemia, 22.4%.

As for `COc1ccc(-c2cc(C(=O)N=Nc3c(O)[nH]c4ccccc34)c3ccccc3n2)cc1`, the growth is -83.1% (active) with HCT-15 colon; -15.1% (active) in the experiment on HT29 colon; 53.7% in the experiment with SNB-75 CNS; -38.8% (active) in the experiment on SNB-19 CNS; -67.6% (active) in the experiment with U251 CNS; 2.92% (active) with PC-3 prostate. The growth in the experiment with SK-MEL-5 melanoma is 47.3%; in the experiment with UACC-62 melanoma, 39.5%; in the experiment with LOX IMVI melanoma, -73.6% (active); with SK-MEL-28 melanoma, -41% (active); in the experiment with SK-MEL-2 melanoma, 64.9%; with EKVX NSCLC, -12.7% (active). Further, the growth with SN12C renal was -38.8% (active); in the experiment with UO-31 renal, 24.5%; in the experiment with TK-10 renal, 19.2%; with ACHN renal, -64.2% (active); in the experiment with CAKI-1 renal, -58.8% (active); in the experiment with A498 renal it was 112%. In addition, the growth in the experiment with CCRF-CEM leukemia is 49%; in the experiment on MOLT-4 leukemia, 45.1%.
